Screens: PubChem BioAssay, National Center for Advancing Translational Sciences (NCATS)
VACV Venus inh = qHTS for Stage-Specific Inhibitors of Vaccinia Orthopoxvirus: Venus Reporter Primary qHTS | Vaccinia virus Venus reporter expression, fluorescence | Potency, µM (doses to about 36.5 µM), for the others: top-dose activity change, negative = inhibition, most hits filed as inhibitors | actives 0.46% (n = 330,000) | AID 720580, 2013; calls by dose curve; tested in A549 cells; note: potency is the fitted concentration of half-maximal effect; nearly all actives have a fitted effect of over 30% in size
VACV mCherry inh = qHTS for Stage-Specific Inhibitors of Vaccinia Orthopoxvirus: mCherry Reporter Primary qHTS. Vaccinia virus mCherry reporter infection, fluorescence. Potency, µM (doses to about 36.5 µM), inactives show at the top dose activity change, negative = inhibition, most hits filed as inhibitors. actives 0.63% (n = 310,000). AID 720579, 2013; calls by dose curve; tested in A549 cells; note: potency is the fitted concentration of half-maximal effect; nearly all actives have a fitted effect of over 35% in size
FMDV antiviral = High Throughput Screening for Foot and Mouth Disease Virus Antivirals | actives 1.2% (n = 410,000) | Potency, µM (top dose mostly 57.9 µM), without a hit: at the top dose activity change, negative = inhibition, hits mostly inhibitors | FMDV antiviral cell-based qHTS; calls by dose curve; tested in HEK293T cells; note: read-out not given here; potency is the fitted concentration of half-maximal effect; nearly all actives have a fitted effect of over 45% in size
Marburg entry inh = qHTS for inhibitors of binding or entry into cells for Marburg Virus; Potency, µM (doses to about 37.8 µM), inactives show top-dose activity change, negative = inhibition, usual class: inhibitors; actives 1.8% (n = 300,000); Marburg virus pseudotyped entry inhibition, cell reporter; calls by dose curve; tested in HEK293 cells; note: potency is the fitted concentration of half-maximal effect
Lassa entry inh = qHTS for Inhibitors of binding or entry into cells for Lassa Virus; Lassa virus pseudotype entry inhibition, cell reporter; Potency, µM (highest dose often 37.9 µM), inactives show at the highest dose activity change, negative = inhibition, most hits filed as inhibitors; actives 1.2% (n = 300,000); AID 540256, 2011; calls by dose curve; tested in HEK293 cells; note: potency is the fitted concentration of half-maximal effect; nearly all actives have a fitted effect of over 50% in size
HCMV antiviral = qHTS Assay for inhibitors of the human cytomegalovirus (HCMV); HFF cells, HCMV-luciferase reporter, 72 h; hits give low values; activity change, negative = inhibition, % at 57.5 µM; actives 4.5% (n = 410,000); AID 1259415, 2018; in the data active = activity change below about -60%; inconclusive = no clear call, values can overlap the other calls; inactive = above about -39%
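Compounds were evaluated in HFFs infected with an HCMV luciferase reporter virus (MOI 1 PFU/cell). Luciferase in lysates collected 72 h post infection served as the replication measure.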
Starred values were filed as active, the others as inactive; i = inactive; u = inconclusive; x = no result shown; [ ] = another dose, or the depositor's remark. Most compounds without a hit are left out; they make up all but 6.5% or so of the library. % is set by controls: 0 for no effect and ±100 for the full control effect.

SMILES	VACV Venus inh	VACV mCherry inh	FMDV antiviral	Marburg entry inh	Lassa entry inh	HCMV antiviral
O=C(Nc1ccn2ccnc2n1)c1ccccc1C(F)(F)F	x	x	x	x	x	-12.6
O=C1CCN(S(=O)(=O)c2ccc(Cl)cc2)C(c2ccccc2)C1 (stereo not given)	x	x	x	x	x	-15.5
COc1ccc(S(=O)(=O)N(Cc2nc(-c3cccc(C)c3)no2)C2CCCCC2)cc1	-8.0%[7.34 µM]	-14.2%[7.34 µM]	-3.9%	u	-0.7%[46.1 µM]	-33.1
OCCN1CCN(c2cc(-c3ccccc3)c3ccccc3n2)CC1	-24.2%	-15.5%	u	u	-5.8%	-63.4*
CSc1ccc(C2c3[nH]c4ccccc4c3CCN2C(=O)CCC2CCCC2)cc1 (stereo not given)	7.8%	-8.6%	-6.1%	x	u	-77.9*
CC1=C[C@@H](COCc2ccccc2)O[C@@]2(C1)C(=O)Nc1cccc(Br)c12	x	x	x	8.6%[14.2 µM]	u	x
FC(F)(F)c1cnc(NNC(=S)Nc2cccnc2)c(Cl)c1	u	10µM*	-21.7%	x	x	u
Cc1cc(C)c2c(CN3CCN(c4ccccc4)CC3)cc(=O)oc2c1	-8.7%	i	-19.4%	x	x	-4.0
Oc1ccc(Nc2nc(-c3ccc(Cl)cc3)nc3ccccc23)cc1	-25.8%	-26.8%	6.8%	u	u	-61.1*
CC1Cc2ccccc2N1C(=O)CSc1nc2c(c(=O)n(C)c(=O)n2C)n1Cc1ccccc1 (stereo not given)	-3.2%	-13.5%	-12.4%	u	u	-96.8*
COc1nc(N(C)C)nc(N(OC)S(=O)(=O)c2ccccc2Cl)n1	-23.2%	-10.9%	-17.7%	-25.2%	u	10.9
CCOC(=O)c1cccn1C1C(=O)N(Cc2ccc3c(C)cc(=O)oc3c2)c2ccc(Cl)cc21 (stereo not given)	x	x	x	x	x	-13.2
c1ccc(-n2cccc2CNC2CCCCC2)cc1	-11.9%	-19.2%	x	20.6µM*	2.0%	x
Fc1ccc(N2Cc3ccccc3-n3nncc3C2)cc1	-8.8%	6.7%	-11.6%	x	x	-104.4*
Cc1ccn2c(Nc3ccccc3C)c(-c3ccccn3)nc2c1	u	7.94µM*	u	u	u	-81.5*
O=C(O)CCCCCNS(=O)(=O)c1cccc2c1C(=O)c1ccccc1C2=O	5.01µM*	4.47µM*	-7.4%	u	0.6%	-8.5
O=C(N/N=C/c1sc2ccccc2c1O)c1ccccc1	-23.3%	10µM*	-2.6%	u	u	x
O=c1c(Cl)c(Cl)cnn1-c1ccccc1	x	x	u	25.9µM*	u	-100.0*
CSCCC(c1nnnn1Cc1ccccc1)N1CCC(n2c(=O)[nH]c3ccccc32)CC1 (stereo not given)	-19.3%	-13.9%	-26.2%	x	x	-90.0*
Cc1ccc(NNc2c(C)nc3ccccc3nc2=O)cc1	-16.9%	u	18.8%	-10.4%[46.1 µM]	-28.2%	-67.0*
O=C1NN(c2ccccc2)C(=O)/C1=C\c1ccccc1OCC(=O)N1CCOCC1	-4.9%	i	-7.7%	0.2%	-13.7%	52.8
CCc1ccc(NC(=O)N2CCN(c3nnc(C)c4c(C)n(-c5ccc(Cl)cc5)nc34)CC2)cc1	u	u	-8.5%	x	u	-39.8
Cc1cc(N/N=C/c2ccc(O)c(C)c2O)nc(-c2ccccc2O)n1	12.6µM*	10µM*	-16.3%	u	u	-102.7*
CC1(C)NC(=O)N(CCCCOc2ccc(Cl)cc2C=O)C1=O	-21.7%	-5.1%	-6.7%	x	x	-60.0*
CC(C)(C)C1CCC(=NNC(=S)NCc2ccccc2)CC1 (stereo not given)	-4.8%	u	-23.3%	-0.1%[46.1 µM]	u	-62.5*
SMILES	VACV Venus inh	VACV mCherry inh	FMDV antiviral	Marburg entry inh	Lassa entry inh	HCMV antiviral
OCCN1CCN(c2nc(-c3ccccc3)c3cc(Br)ccc3n2)CC1	-9.8%	u	-8.2%	u	u	-61.6*
COc1ccc(-c2noc(CSCC(=O)Nc3ccc(C)cc3Br)n2)cc1OC	-12.6%	i	-0.3%	x	-19.3%[46.1 µM]	6.9
S=C(NCCc1ccccc1)NC1CC1	-3.9%	-12.5%	10.0%	-7.0%	-0.7%	23.6
Cc1ccc(-c2nc3ccc(C)cn3c2Cc2ccccn2)cc1	4.4%	1.1%	16.6%	x	x	-5.2
C[C@@H]1CN(Cc2ccc3c(c2)CN(Cc2coc4ccccc4c2=O)CCO3)C[C@H](C)O1	-19.4%	-17.5%	0.2%	x	x	x
CC(C)C(C(=O)NC1CCCCC1)N1C(=O)C(=O)c2ccccc21 (stereo not given)	x	x	x	x	x	15.0
Cc1cnc(Nc2nc3ccccc3o2)nc1C(=O)Nc1cccc(C(F)(F)F)c1	x	x	3.3%	-21.5%	0.4%	-73.7*
O=C(NCC1CCCO1)c1cc2ccccc2nc1Cl (stereo not given)	x	x	14.7%	x	x	-69.5*
CCOC(=O)c1cccc(NC(=O)c2ccc3c(c2)OCO3)c1	-26.0%	-22.1%	21.4%	-1.1%	u	26.8
CC(=O)c1ccc(Oc2nc(C)nc3c2oc2ccccc23)cc1	u	u	u	x	-14.5%[46.1 µM]	-35.7
COc1ccc(N2CCN(C(=O)c3cc(NC(C)=O)c4c(c3)ncn4CCc3ccccn3)CC2)cc1	-4.7%	i	-3.2%	x	x	x
CCOc1ccccc1Nc1nnc(SC(C)C(=O)Nc2nc(-c3ccccc3)cs2)s1 (stereo not given)	7.8%	-17.5%	-16.7%	3.55µM*	6.31µM*	-33.8
COc1ccc2c(c1)C(=O)[C@@H](OC(=O)Nc1cc(OC)c(OC)c(OC)c1)[C@H](c1ccc(OC)c(Br)c1)O2	x	x	x	-20.8%[14.2 µM]	x	x
COC(=O)c1cc(C(=O)N2CCN(c3cccc(C)c3C)CC2)cc([N+](=O)[O-])c1	-24.2%	u	-29.2%	4.47µM*	-22.9%	8.6
COc1ccc(CNS(=O)(=O)c2cc(C(=O)Nc3cc(Cl)cc(Cl)c3)ccc2F)cc1	-19.3%	i	-9.1%	x	-13.6%[46.1 µM]	-78.4*
Cn1c(-c2cccc(OCc3ccccc3)c2)nc2c1c(=O)[nH]c(=O)n2Cc1ccccc1	-3.4%	-15.8%	35.5µM*	-8.1%	u	-15.0
NC(=S)N=Nc1c(O)n(Cc2ccc(Br)cc2)c2ccccc12	1µM*	1µM*	0.0%	u	u	-27.3
CCOC(=O)C1CCCN(C(=O)Cn2ncn3c(cc4sc(CC)cc43)c2=O)C1 (stereo not given)	-2.7%	-10.1%	-25.3%	8.4%[46.1 µM]	x	u
Cc1cc(C)cc(N2C(=O)NC(=O)/C(=C/c3cccn3-c3ccc(Cl)cc3)C2=O)c1	1.9%	i	14.1µM*	u	u	69.6
CCC(COC)NCc1cn(-c2ccc(OC)cc2)nc1-c1cccc(F)c1 (stereo not given)	-12.1%	-20.4%	u	10µM*	u	u
O=C(NCc1cccs1)O[C@H]1CC[C@@]23CCCN2C(=O)CCC[C@H]3[C@H]1Cc1ccccc1	x	x	x	x	x	-14.0
NC(=S)c1ncc(C(F)(F)F)cc1Cl	-8.9%	-10.5%	-7.8%	15.9%	0.1%	6.0
